Screening results (PubChem)
Sampled rows, rich in hits. Any-hit rate of the full collection: about 6%.
HEK293 cAMP cs: counter-screen for TSHR agonists: cAMP increase in parental HEK293 | parental HEK293 CNG cAMP sensor, membrane potential fluorescence | Potency, µM (highest dose often 57.1 µM), for the others: top-dose activation, actives largely listed as activators | 73,000 compounds, 2.5% hits; note: % of control where 0% means no effect; nearly all actives have a fitted effect of over 55% in size
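Parental HEK 293 cells stably expressing a modified CNG channel (no TSHR) report cAMP rise as membrane depolarization. Membrane potential dye with 100 uM RO 20-1724 was loaded for 60 min at room temperature, then compound added for 30 min; fluorescence read at 590 nm.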
TSHR agonist: activates the human thyroid stimulating hormone receptor. AID 926. 73,000 compounds, 0.48% hits. P16473. HEK293-CNG-TSHR cells (CNG channel as cAMP sensor), membrane potential dye, cAMP. Potency, µM (top dose mostly 57.1 µM), for the others: at the top dose activation, most hits filed as activators; active = well fitted activation curve with a large enough effect in the main read-out, with a control signal flat, not every such curve was filed as active; inconclusive = small, poorly fitted or top-dose-only effect, or a change in a side signal; inactive = no such curve, though single readings can be large or run the other way; % of control where 0% means no effect;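 note: the control signal comes from parental cells without the receptor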
Target sequence (P16473 whole entry, looked up): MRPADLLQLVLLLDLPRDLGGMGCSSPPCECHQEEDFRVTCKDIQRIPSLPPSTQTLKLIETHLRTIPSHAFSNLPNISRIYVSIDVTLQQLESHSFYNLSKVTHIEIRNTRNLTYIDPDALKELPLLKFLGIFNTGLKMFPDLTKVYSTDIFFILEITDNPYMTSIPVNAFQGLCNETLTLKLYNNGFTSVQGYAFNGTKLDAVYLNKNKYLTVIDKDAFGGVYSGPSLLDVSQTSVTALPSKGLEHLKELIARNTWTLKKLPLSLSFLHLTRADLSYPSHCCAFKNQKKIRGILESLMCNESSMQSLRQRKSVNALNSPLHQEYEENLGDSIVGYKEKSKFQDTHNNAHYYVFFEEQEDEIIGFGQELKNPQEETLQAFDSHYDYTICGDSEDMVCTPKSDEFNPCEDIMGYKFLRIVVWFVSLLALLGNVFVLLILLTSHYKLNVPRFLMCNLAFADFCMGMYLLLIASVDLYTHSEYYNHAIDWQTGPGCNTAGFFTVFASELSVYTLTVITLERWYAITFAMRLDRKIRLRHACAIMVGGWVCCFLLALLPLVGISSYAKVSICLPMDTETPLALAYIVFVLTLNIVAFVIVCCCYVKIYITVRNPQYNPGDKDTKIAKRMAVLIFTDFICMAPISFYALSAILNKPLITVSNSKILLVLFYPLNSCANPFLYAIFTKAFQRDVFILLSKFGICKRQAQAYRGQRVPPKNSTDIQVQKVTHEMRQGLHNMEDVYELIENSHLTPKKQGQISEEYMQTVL
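HEK 293 cells stably expressing TSHR and a modified CNG channel, with CNG-only parental cells as counterscreen, were preloaded 60 min at room temperature with membrane potential dye containing 100 uM RO 20-1724. Compound exposure was 30 min, and depolarization was read as fluorescence at 590 nm.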
CRE-bla Fsk: CRE-bla signaling modulation under forskolin stimulation | Potency, µM (doses to about 38.2 µM), without a hit: at the top dose activity change, negative = inhibition, hits mostly activators | 71,000 compounds, 2.5% hits | CHO CRE-bla reporter (cAMP response element driving beta-lactamase), forskolin EC10, beta-lactamase ratio | AID 662; active = well fitted activation curve with a large enough effect in the signal ratio, with a control signal flat, not every such curve was filed as active; inconclusive = small, poorly fitted or top-dose-only effect, or effect the other way, or a change in a side signal; the % refers to the signal ratio; note: % of control where 0% means no effect
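CHO CRE-bla cells, overnight plating in Opti-MEM with 0.5% dialyzed FBS; cpd titration + EC10 NKH 477, 3 h 37 °C; CCF4 2 h RT; ex 405/em 460 vs 530 ratio → %Activity, AC50.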
ERK AVP inh: vasopressin-driven ERK pathway inhibition; HEK293-V1b, vasopressin-stimulated pERK AlphaScreen; Potency, µM (series often up to 57.5 µM), for inactives: top-dose activity, negative = inhibition, most hits filed as inhibitors; 72,000 compounds, 0.99% hits; AID 995; note: % is set by controls: 0 for no effect and ±100 for the full control effect; nearly all actives have a fitted effect of over 55% in size
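Phosphorylated ERK1/2 detected via AlphaScreen bead proximity in lysates of V1b-expressing HEK293 cells given 25 nM vasopressin for 5 min after 30 min compound exposure (37 °C). AC50 from Hill equation; basal DMSO 0%, vasopressin 100%.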
Active calls of the source: *; ? = inconclusive; . = no result shown; [ ] = remark or other dose. Unless noted, calls come from the whole dose curve; as a rule, active = well fitted curve in the direction sought with a large enough effect; inconclusive = small, poorly fitted or top-dose-only effect, or another doubt; inactive = no such curve, though single readings can be large; an effect the other way counts as inactive or inconclusive. Potency is the fitted concentration of half-maximal effect.

SMILES	HEK293 cAMP cs	TSHR agonist	CRE-bla Fsk	ERK AVP inh
CC(=O)[C@@H]1CC[C@@H]2[C@@H]3C[C@H](C)C4=CC(=O)CC[C@@]4(C)[C@H]3[C@H](O)C[C@]21C	-3%[25.6 µM]	-5%[25.6 µM]	-2%[17.1 µM]	16%[25.7 µM]
Cc1cccc(OCC(=O)Nc2ccccc2N2CCN(C(=O)C(C)C)CC2)c1C	1.6µM*	?	-1%	-1%
C/C(Cl)=C/Cn1c(SC(C)C)nc2c1c(=O)[nH]c(=O)n2C	?	?	7.9µM*	16µM*
O=C(c1cc(-n2cnnc2)ccc1Cl)N1CCN(c2nc(-c3ccccc3)cs2)CC1	?	?	27%	25µM*
COc1ccc(C2C(C(=O)NCc3ccccn3)c3cc(OC)c(OC)cc3C(=O)N2C)cc1 (centres undefined)	5%	0%	6%	39%
CC(=O)O[C@@H]1CC[C@]2(C)[C@H]3CC[C@]4(C)[C@H](C[C@H]5CCCC[C@@]54C(C)=O)[C@@H]3CC(=O)[C@@]2(O)C1	-4%	-1%	9%	.
COCCN(CCOC)Cc1cc(=O)oc2cc3c(cc12)CCC3	6%	18%	4%	3%
COc1ccccc1N1CCN(C(=O)CSc2nc(-c3ccccc3)cc(=O)[nH]2)CC1	16%	19%	-8%	-28%
Cc1noc(C)c1CSc1nc2ccccc2nc1NS(=O)(=O)c1ccc(Cl)cc1	1%	13%	?	-1%
CCCn1c(=O)c2ccccc2n2c(SCCOc3ccccc3)nnc12	10µM*	?	?	28%
O=C(c1cc2ccccc2oc1=O)N1CCN(c2ccc(N3CCOCC3)nn2)CC1	4%	-5%	0%	-7%
COc1ccc(CNc2nc(-c3ccccc3OC)nc3ccccc23)c(OC)c1	-40%	?	10µM*	-14%
Cc1cc(NC(=O)CSc2nc3c(c(=O)n(C)c(=O)n3C)n2C(C)C)no1	6%	1%	?	-28%
COCCCn1c(=N)c(C(=O)NCC2CCCO2)cc2c(=O)n3cccc(C)c3nc21 (centres undefined)	-8%	-2%	?	?
Cc1ccc(OC2C(O)COC2/C=C/C#Cc2ccc(C(C)(C)C)cc2)cc1 (centres undefined)	2%[11.4 µM]	-5%[11.4 µM]	.	19%[11.5 µM]
Cc1ccc(S(=O)(=O)O[C@@H]2[C@H]([C@@H]3COC(C)(C)O3)O[C@H]3OC(C)(C)O[C@@H]32)cc1	-11%[11.4 µM]	0%[11.4 µM]	-2%[7.6 µM]	8%[11.5 µM]
O=C(NC1CCCCC1)C(c1ccco1)N(Cc1cccs1)C(=O)Cn1nnc2ccccc21 (centres undefined)	16µM*	?	?	-8%
COc1cccc(Cn2c(=O)c(CCc3ccccc3)nc3cnc(OC)nc32)c1	16µM*	?	13µM*	8%
CCC(C)(C(=O)NC1CCCC1)N(Cc1ccco1)C(=O)c1ccc2c(c1)OCO2 (centres undefined)	2.5µM*	?	?	10%
NS(=O)(=O)c1ccc(NC(=O)Nc2ccccc2F)cc1	11%[11.4 µM]	2%[11.4 µM]	-1%[7.6 µM]	19%[11.5 µM]
O=c1c(-c2ccccc2)nc2cnc(Oc3ccccc3)nc2n1Cc1cccs1	6%	1%	8%	9%
COC(=O)c1ccc(CSc2nc3c(cnn3-c3ccc(C)cc3)c(=O)[nH]2)o1	2%	.	6.3µM*	10%
Cc1cc2oc3c(c(=O)c2cc1C)C(c1cccc(Br)c1)N(Cc1ccco1)C3=O (centres undefined)	17%	9%	-4%	15%
COc1ccc2nc(C)cc(N3CCOCC3)c2c1	15%	9%	10%	-13%
COc1ccc(NC(=O)c2ccccc2NC(=O)c2ccco2)c(OC)c1	9%[11.4 µM]	17%[11.4 µM]	?	?
SMILES	HEK293 cAMP cs	TSHR agonist	CRE-bla Fsk	ERK AVP inh
Cc1cc(NC2CCCCC2)nc(N2CCOCC2)n1	4%	17%	.	.
Cc1ccc(S(=O)(=O)N2CCN(C)CC2)cc1-c1nnc2c3ccccc3c(C)nn12	2%	4µM*	?	?
NC(=O)c1nsc(C(=O)N(CCc2ccccc2)C(C(=O)NC2CCCC2)c2ccco2)c1N (centres undefined)	6.3µM*	?	1%	12%
CCC(C)NC(=O)c1c(N)n(/N=C/c2cccnc2)c2nc3ccccc3nc12 (centres undefined)	17%	16%	0.63µM*	-4%
COCCCn1c(=N)c(C(=O)NCC2CCCO2)cc2c(=O)n3ccccc3nc21 (centres undefined)	24%	-3%	16µM*	-2%
COCCNC(=O)C(c1ccc(C)o1)N(Cc1ccc(OC)cc1)C(=O)Cn1nnc2ccccc21 (centres undefined)	3%	3%	-6%	-1%
Cc1ccc(-c2nc(CS(=O)(=O)CC(=O)N3CCc4ccccc4C3)c(C)o2)cc1	1.6µM*	?	-23%	?
C[C@@H]1Oc2ccc(C(=O)C[C@@H](C(=O)O)c3ccc4c(c3)OCO4)cc2O1	14%[11.4 µM]	5%[11.4 µM]	17%[7.6 µM]	0%[11.5 µM]
CC(C)(C)C(=O)COC(=O)c1cccc(NC(=O)c2ccco2)c1	-6%	2%	15%	9%
CCN1CCN(C(=O)c2nn(-c3ccc(OC)cc3)c(=O)c3c2c2ccccc2n3C)CC1	?	?	?	-26%
COc1nc(Nc2ccc(OC)c(Cl)c2)nc(OC)n1	-2%	-2%	10µM*	-18%
CC1CCN(C(=O)CSc2nc3ccccc3[nH]2)CC1	4%	6%	1%	?
COc1ccc(Nc2cc(C)nc(N3CCOCC3)n2)cc1	0%	3%	4µM*	?
Cc1ccc(S(=O)(=O)NC(=O)NN2CCCCCC2)cc1	10%[25.6 µM]	-6%[25.6 µM]	1%[17.1 µM]	19%
COc1ccccc1-c1cncnc1-n1ccnc1	-5%	-2%	-11%	-8%
COC(=O)[C@@]1(Cc2ccc(OC)cc2)[C@H]2c3cc(C(=O)N4CCCC4)n(CCO)c3C[C@H]2CN1C(=O)c1ccccc1	16%	1%	?	15%
Cc1cc(C)c(C(=O)CSc2nnc(-c3ccccc3Br)o2)cc1C	16µM*	?	-3%	8%
O=C(NCc1ccccn1)C1COc2ccccc2O1 (centres undefined)	15%	.	10µM*	?
CCC(O)CNc1nc(-n2nc(C)cc2C)nc2sc3c(c12)CCCC3 (centres undefined)	21%	0%	0.79µM*	-4%
CCOC(=O)C(C)(C)[C@H](O)C(C)C	-6%[11.4 µM]	7%[11.4 µM]	-2%[7.6 µM]	21%[11.5 µM]
Cc1cccc(OCCCCCn2ccnc2)c1C	32µM*	?	?	?
CN(C)c1ncc2nc(-c3ccc(Cl)cc3)c(=O)n(C)c2n1	5%	3%	2.5µM*	-8%
CCN(CC)CCCC(C)n1c(-c2ccccc2)nc2c(NCCO)nc(C)nc21 (centres undefined)	22%	3%	?	8%
Cc1ccc2oc(NC(=O)N3CCOCC3)cc(=O)c2c1	-30%	-2%	0.32µM*	-14%
CCOC(=O)c1sc(NC(=O)CSc2nnnn2-c2ccc(C)cc2C)nc1C	25µM*	?	5%	-7%
SMILES	HEK293 cAMP cs	TSHR agonist	CRE-bla Fsk	ERK AVP inh
C=CCNC(=O)c1c(N)n(-c2cccc(S(N)(=O)=O)c2)c2nc3ccccc3nc12	-5%	-21%	10µM*	3%
CCOC(=O)N1CCC(NC(=O)c2cccc3c2C(=O)N(c2ccc(OC)cc2)C3)CC1	-3%	7%	5µM*	-27%
CCOc1ccc(C2C(C#N)=C(N)SC(N)=C2C#N)cc1OCC	26%	4%	7.9µM*	2%
CC(C)c1ccc(S(=O)(=O)N2CCN(C(=O)c3cccc(F)c3)CC2)cc1	20µM*	?	?	15%
COc1cccc(-c2cc(NCc3cccs3)ncn2)c1	?	?	?	25µM*
CCOC(=O)c1c(C)c(C(=O)Nc2ccc3c(c2)OCCO3)c(C)n1C	26%	-2%[11.4 µM]	11%	-29%
